In all, about 33,000 sequences were measured (“E-score (-0.5 to 0.5)”: median about -0.01, highest 2% from about 0.26 on). This is one part of a sample in which the highest values are shown more often than they occur.
Biological target: Ste12 (UniProt P13574)
Assay: PBM E-score (8-mer binding enrichment) (E-score (-0.5 to 0.5)); higher = stronger / more preferred TF binding
Conditions: protein concentration: 200 nM; construct: GST-DNA-binding domain
Method in brief: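 Yeast transcription factors carrying a GST tag, as full-length proteins or DNA-binding domains, were produced by PURExpress in vitro transcription/translation. About 100-200 nM protein was applied to universal all-10-mer Agilent arrays, double-stranded by primer extension on fresh or once-stripped slides. Bound protein was detected with fluorescent anti-GST, and scans were normalised with masliner. The Universal PBM Analysis Suite gave each ungapped eight-base word, pooled with its reverse complement, an E-score, a modified Wilcoxon-Mann-Whitney statistic.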

Chain of UniProt P13574 (P13574 whole entry): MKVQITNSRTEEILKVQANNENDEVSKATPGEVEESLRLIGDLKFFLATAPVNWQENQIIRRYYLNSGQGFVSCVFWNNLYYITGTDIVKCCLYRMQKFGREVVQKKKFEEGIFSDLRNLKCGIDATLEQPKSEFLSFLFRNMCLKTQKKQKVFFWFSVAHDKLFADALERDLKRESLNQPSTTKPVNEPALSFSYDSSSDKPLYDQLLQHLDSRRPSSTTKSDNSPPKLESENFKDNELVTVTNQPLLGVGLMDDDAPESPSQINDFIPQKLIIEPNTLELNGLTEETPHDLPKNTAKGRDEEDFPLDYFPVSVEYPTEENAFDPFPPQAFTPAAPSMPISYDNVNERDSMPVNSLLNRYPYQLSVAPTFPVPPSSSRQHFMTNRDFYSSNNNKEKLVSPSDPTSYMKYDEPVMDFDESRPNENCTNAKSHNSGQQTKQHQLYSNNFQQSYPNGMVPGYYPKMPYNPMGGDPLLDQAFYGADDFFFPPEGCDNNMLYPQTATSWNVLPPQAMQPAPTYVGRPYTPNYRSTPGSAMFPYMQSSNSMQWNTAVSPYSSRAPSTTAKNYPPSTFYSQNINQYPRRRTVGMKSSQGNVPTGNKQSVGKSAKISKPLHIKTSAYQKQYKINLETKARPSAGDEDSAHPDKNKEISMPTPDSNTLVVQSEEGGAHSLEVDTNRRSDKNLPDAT

| Sequence | PBM E-score |
| --- | --- |
| AATAATAC | 0.198 |
| AGATGAAA | 0.39 |
| TGTTGTAA | 0.28 |
| AAAACATT | 0.28 |
| ACACCATG | -0.108 |
| ACAAGCGG | 0.106 |
| CCCCCTCC | -0.121 |
| ATTCCACC | 0.113 |
| CTATTAAC | -0.0267 |
| CGGCTATC | -0.174 |
| TACAAACA | 0.21 |
| GACCATGC | -0.139 |
| AATTAGGC | 0.179 |
| AGTGAACG | -0.109 |
| AAGAAAAT | 0.254 |
| CAAGAAAA | 0.24 |
| GTGAAATA | 0.169 |
| AGTTTCAA | 0.307 |
| TAACAATA | 0.239 |
| CTTTGATA | 0.179 |
| TAGTTTCA | 0.36 |
| CAAATGAA | 0.238 |
| TTTACAAA | 0.294 |
| AAAACACG | 0.304 |
| GACTCCCC | -0.26 |
| GACATTTA | -0.0124 |

| Sequence | PBM E-score |
| --- | --- |
| GGTGAACC | -0.00551 |
| CTGGCATC | -0.283 |
| AATTGCAT | 0.0393 |
| AGTGCGCC | -0.156 |
| GTCCAAAC | 0.0248 |
| AGGGTTTA | 0.00108 |
| ATTAAAAT | 0.32 |
| CTGTTACC | -0.03 |
| GCCCTCCC | 0.115 |
| CGGTACTA | -0.0556 |
| GCCTATCC | -0.214 |
| AATCTCCA | -0.184 |
| GGTGTGAA | 0.19 |
| GCAATATA | 0.149 |
| GGGAGAAC | -0.0492 |
| CCCTCCCC | 0.333 |
| CAAAATAA | 0.33 |
| CGAATCCG | 0.0624 |
| GTGTTCGA | 0.0597 |
| AGTATGGG | -0.0937 |
| ACAATCCG | -0.0367 |
| ACGATGAC | -0.173 |
| GTAAAACA | 0.323 |
| CATAAATA | 0.268 |
| CATAAGGC | -0.0753 |
| GACATTAA | 0.173 |

| Sequence | PBM E-score |
| --- | --- |
| AATGAAAC | 0.44 |
| AGACTACC | -0.179 |
| CTACCTTA | -0.00289 |
| GTTTGCAA | 0.186 |
| CCTCCCCG | 0.283 |
| CAGGTTCA | -0.0316 |
| CAGTTTTC | 0.105 |
| TATGGTCA | -0.0454 |
| ACGGCAAA | 0.277 |
| GGTGAAAC | 0.463 |
| CACGTTAC | 0.0456 |
| ATAGGAAA | 0.0645 |
| CCCCGCCG | 0.242 |
| ACTTTAAC | 0.162 |
| GAGCTTTA | -0.0834 |
| AGATGTGC | -0.154 |
| AGCGCAAG | -0.0674 |
| GGATAAGA | 0.0906 |
| AATGAAGA | 0.304 |
| CGAGCCAG | -0.0693 |
| CGTATAAA | 0.263 |
| AATGAAAG | 0.0381 |
| CTAGGGCA | -0.159 |
| AACAAGCC | -0.125 |
| ATATTAAT | 0.298 |
| GAATAATC | 0.00357 |

| Sequence | PBM E-score |
| --- | --- |
| CGCAGGCA | -0.062 |
| ATTGAGAA | 0.277 |
| ATGACTAG | -0.183 |
| ACCTGCCA | -0.121 |
| GGTGAAAA | 0.0914 |
| TAAAAAAA | 0.313 |
| ACCCAAAC | 0.285 |
| ACGGCATG | -0.107 |
| GCATGATA | 0.0794 |
| CCGGCCCG | 0.00367 |
| AGATGAAC | 0.098 |
| CATTAATA | 0.251 |
| CAACACCG | -0.103 |
| AAAGCGAA | 0.133 |
| ATCGAGTA | -0.0649 |
| ATGCTTAG | -0.205 |
| ATTTCACG | 0.122 |
| CTGAGTCA | 0.0791 |
| GTTTACGA | 0.0472 |
| AAATGATA | 0.292 |
| TGTACAAA | 0.0309 |
| GTTTCAAA | 0.47 |
| GGGTTTCA | 0.435 |
| GGCAATAC | 0.0406 |
| GAGATTGA | 0.0793 |
| ATCTCAAT | 0.0795 |

| Sequence | PBM E-score |
| --- | --- |
| GAATGAGA | -0.00579 |
| AATTTCAA | 0.106 |
| GGGTTTTA | 0.217 |
| ACGCCCCA | 0.239 |
| GAAACATA | 0.433 |
| AAAAAGCC | 0.229 |
| CAGGTAAA | 0.248 |
| TAACGATA | 0.138 |
| CGAGGCCG | -0.158 |
| CGTGGAAA | 0.19 |
| GCCAACTA | -0.196 |
| GAAACGGC | 0.229 |
| CGGAAAAG | 0.0439 |
| GTCGCGAC | 0.389 |
| AAGAAACA | 0.285 |
| GTCTGATA | 0.16 |
| CAATGGGA | -0.134 |
| ATAAATTC | 0.102 |
| AGCTGGGA | -0.0199 |
| ACAAAAAA | 0.311 |
| GCGGTCAA | -0.0277 |
| AATAATAA | 0.308 |
| GAACCCGA | -0.0553 |
| AGTTTCTA | 0.16 |
| TAACCCGA | -0.0489 |
| AGTAAAAA | 0.214 |

| Sequence | PBM E-score |
| --- | --- |
| GCCTAAAA | -0.0428 |
| AATTTTCA | 0.165 |
| TTAATAAA | 0.344 |
| TATAAACA | 0.114 |
| GGTTCTCA | 0.0128 |
| GCTGCGCA | -0.229 |
| CCCGCCGG | 0.158 |
| CCTATAGA | 0.00311 |
| ACCGTCTG | -0.00201 |
| GTAAAATA | 0.131 |
| CATTTTCC | 0.123 |
| GAATGAAC | 0.016 |
| GAATCGAA | 0.296 |
| ATTTTTGG | 0.183 |
| CGGGCGGA | -0.012 |
| CGAAAAAA | 0.308 |
| CTTGTTGC | 0.00409 |
| AAAGGTTC | -0.154 |
| AATTAAAG | 0.103 |
| ATCTAAAC | 0.127 |
| CCAAATTA | 0.221 |
| AAAAAAAA | 0.367 |
| GGTTTGAA | 0.297 |
| CTTTGTAA | 0.152 |
| CGCAGAAC | -0.122 |
| ACTAAGAG | -0.0255 |

| Sequence | PBM E-score |
| --- | --- |
| GCGTTCTA | -0.0704 |
| CCCTTAGC | -0.0617 |
| CTTTCTTA | 0.0052 |
| GAAATACA | -0.00127 |
| ACGTTTCG | 0.297 |
| GGACTAGA | -0.124 |
| ATAAAATA | 0.257 |
| AACAGAGT | 0.173 |
| CCAATCTC | 0.0596 |
| AGGCCATA | -0.245 |
| GACTGTAA | -0.0138 |
| CTTCAAAC | 0.218 |
| GTATGGAC | -0.0968 |
| ATTCCACA | 0.268 |
| CCGCAGCG | -0.033 |
| CCCTGTTC | -0.243 |
| GAGTTTCC | -0.00944 |
| CGTTATAA | 0.143 |
| GCCAAAGA | -0.0779 |
| GGGTGGGA | 0.319 |
| GGTTAGCA | -0.0625 |
